PubChem BioAssay (EPA / NIEHS)
Records with an inconclusive call do not appear. Active and inactive are the calls of the source. The calls were made as follows, unless noted: active = hit-call score of the fitted dose curve at least 0.9, where 1 is the maximum; inactive = score below 0.9.

Tests used:
[1] = CCTE_Mundy_HCI_Cortical_NOG_NeuriteCount: CCTE's Neurite Outgrowth Assay in rat cortical cells for Neurite Count, Mundy Lab (AID 2284212);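 also: cells fixed about two days after chemical exposure began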
Method in brief: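 Rat cortical primary cells; compound added 2 h post-plating, 1/10 dilution of working solution. Anti-betaIII-tubulin/AF488 ICC; ArrayScan neurite count vs DMSO.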

[2] = CCTE_Mundy_HCI_Cortical_NOG_NeuriteLength: CCTE's Neurite Outgrowth Assay in rat cortical cells for Neurite Length, Mundy Lab (AID 2284213)
Method in brief: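 First, rat primary cortical cells were plated and, 2 h later, given test chemical as a 1/10 dilution. Finally, βIII-tubulin immunostaining enabled automated imaging of neurite length.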

[3] = CCTE_Mundy_HCI_Cortical_Synap_Neur_Matur_NeuriteLength: CCTE's Synaptogenesis and Neurite Maturation Assay in rat cortical cells for Neurite Length, Mundy Lab (AID 2284214)
Method in brief: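 DMSO-normalised neurite length, from high-content imaging of anti-MAP2-stained rat cortical cells fixed at DIV 12. Glia were suppressed with AraC (DIV 5) before chemical exposure from DIV 7.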

[4] = CCTE_Mundy_HCI_Cortical_Synap_Neur_Matur_SynapseCount: CCTE's Synaptogenesis and Neurite Maturation Assay in rat cortical cells for Synapse Count, Mundy Lab (AID 2284218)
Method in brief: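 Endpoint: synapses/neuron by HCI (synaptophysin puncta on MAP2-labelled neurites, Hoechst nuclei). Rat primary cortical cells, AraC DIV 5, dosed DIV 7, fixed DIV 12; DMSO negative control.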

[5] = CCTE_Mundy_HCI_Cortical_Synap_Neur_Matur_NeuriteCount: CCTE's Synaptogenesis and Neurite Maturation Assay in rat cortical cells for Neurite Count, Mundy Lab (AID 2284222);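 also: exposure from day 7 to day 12 in vitro with readout at day 12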
Method in brief: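 Rat primary cortical cells; AraC added at DIV 5, chemicals dosed with media change at DIV 7 through DIV 12. MAP2/synaptophysin/Hoechst immunostaining, high-content imaging of neurite number; fitted relative to DMSO.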

[6] = CCTE_Mundy_HCI_Cortical_Synap_Neur_Matur_CellBodySpotCount: CCTE's Synaptogenesis and Neurite Maturation Assay in rat cortical cells for Cell Body Spot Count, Mundy Lab (AID 2284223)
Method in brief: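 High-content imaging counts synaptophysin puncta on neuronal cell bodies per neuron after MAP2/synaptophysin immunostaining. Rat primary cortical cells, glia arrested with AraC at DIV 5, were exposed DIV 7–12; signal decrease measured against DMSO.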

[7] = CCTE_Mundy_HCI_hNP1_Pro_ResponderAvgInten: CCTE's Proliferation Assay in human neuroprogenitor cells, Mundy Lab (AID 2284224; active = hit-call score of the fitted dose curve at least 0.9, where 1 is the maximum;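 also: human neural progenitor cells hNP1 derived from WA09 embryonic stem cells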)
Method in brief: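 Proliferation read as average intensity of BrdU-positive cells, imaged at 26.25 h post-dosing: chemical exposure started after 40–44 h culture, BrdU during final 4 h, paraformaldehyde fixation. Positive-direction fit relative to DMSO.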

[8] = UKN2_HCS_IMR90_cell_viability: Viability Assessment in the University of Konstanz (UKN) Leist Lab Neural Crest Cell Migration Assay in human induced IMR90 Pluripotent Stem Cells (UKN2) (AID 2284233);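 also: cells exposed to compound for 24 h after a 24 h migration phase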
Method in brief: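 Viability read as calcein-AM fluorescence by high-content imaging, Hoechst co-stain, 30 min. Human iPSC (IMR90) neural crest cells had migrated 24 h into stopper-defined gaps before 24 h chemical exposure. Fitted bidirectionally relative to DMSO.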

[9] = CCTE_Mundy_HCI_Cortical_NOG_NeuronCount: CCTE's Neurite Outgrowth Assay in rat cortical cells for Neuron Count, Mundy Lab (AID 2284236; active = hit-call score of the fitted dose curve at least 0.9, where 1 is the maximum;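 also: neurons counted by imaging betaIII-tubulin and Hoechst stained cortical cells; cells exposed to compound for about 48 hours before fixation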)
Method in brief: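 Read-out: neuron number by high-content imaging of betaIII-tubulin (Alexa Fluor-488) and Hoechst-labelled rat primary cortical cells.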

[10] = CCTE_Mundy_HCI_Cortical_NOG_BPCount: CCTE's Neurite Outgrowth Assay in rat cortical cells for Branch Point Count, Mundy Lab (AID 2284237)
Method in brief: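 Measured 50.33 h after dosing, this morphology endpoint uses rat primary cortical cultures labelled for betaIII-tubulin. Branch points are quantified by high-content imaging, with DMSO as negative control and baseline.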

[11] = CCTE_Mundy_HCI_hNP1_Casp3_7: CCTE's Caspase-Glo 3/7 Assay in human neuroprogenitor cells for Apoptosis, Mundy Lab (AID 2284240)
Method in brief: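 Luminescent caspase-3/7 readout, 26.5 h post-dose, in human neural progenitor cells from WA09 embryonic stem cells. Cells grew 40–44 h at 37 °C, 5% CO2 before chemical addition. Activity analysed as signal increase over DMSO baseline.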

[12] = CCTE_Mundy_HCI_Cortical_Synap_Neur_Matur_NeuronCount: CCTE's Synaptogenesis and Neurite Maturation Assay in rat cortical cells for Neuron Count, Mundy Lab (AID 2284242; active = hit-call score of the fitted dose curve at least 0.9, where 1 is the maximum;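 also: hits reduce neuron count versus DMSO baseline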)
Method in brief: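 Measured at DIV 12: fluorescently labelled neurons (Hoechst nuclei, MAP2) in rat primary cortical cultures, counted by high-content imaging. AraC suppressed glia from DIV 5; DMSO served as negative control.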

[13] = IUF_NPC2a_radial_glia_migration_120hr: Leibniz Research Institute for Environmental Medicine (IUF) 120-hour Neural Progenitor Cell Migration Assay for Radial Glia Migration (NPC2a) (AID 2284298)
Method in brief: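 Migration distance in um, sphere core edge to migration-area edge, derived by nuclei-density algorithm from Hoechst images after 120 h compound exposure. Primary hNPC spheres differentiated on poly-D-lysine/laminin in N2 medium, 37C; medium half-replaced day 3.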

[14] = IUF_NPC2a_radial_glia_migration_72hr: Leibniz Research Institute for Environmental Medicine (IUF) 72-hour Neural Progenitor Cell Migration Assay for Radial Glia Migration (NPC2a) (AID 2284299)
Method in brief: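 Spheres of human primary neural progenitors migrate on poly-D-lysine/laminin under compound exposure at 37C, 5% CO2. The 72 h radial glia migration distance comes from brightfield images, measured manually.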

[15] = IUF_NPC3_neuronal_differentiation_120hr: Leibniz Research Institute for Environmental Medicine (IUF) 120-hour Neuronal Differentiation Assay (NPC3) (AID 2284301)
Method in brief: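 hNPC spheres, PDL/laminin, DMEM/F12 3:1 + 1% N2, 37C, 5% CO2; 7 concentrations + solvent control, 5 d exposure, half-change day 3. Fix 120 h; TUBB3/Hoechst ICC, CNN neuron calling; % neurons vs nuclei, DMSO-normalized.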

[16] = IUF_NPC4_neurite_length_120hr: Leibniz Research Institute for Environmental Medicine (IUF) 120-hour Neuronal Morphology Assay for Neurite Length (NPC4) (AID 2284302)
Method in brief: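 hNPC spheres (0.3 mm, fetal brain GW 16-19) on PDL/laminin, DMEM:F12 3:1 + 1% N2, 37C 5% CO2; 7 concs + solvent control, day 0-5, half medium change d3; fix 120 h, TUBB3 ICC, mean neurite length um vs DMSO.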

[17] = IUF_NPC4_neurite_area_120hr: Leibniz Research Institute for Environmental Medicine (IUF) 120-hour Neuronal Morphology Assay for Neurite Area (NPC4) (AID 2284305; active = hit-call score of the fitted dose curve at least 0.9, where 1 is the maximum)
Method in brief: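 hNPC spheres on PDL/laminin, N2 medium, 37C/5% CO2; dosed day 0, half-medium refresh day 3; fixed 120 h; TUBB3/Hoechst ICC, high-content imaging; neurite area = mean pixels per neuron (nuclei excluded); DMSO baseline, max 0.1%.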

[18] = IUF_NPC2-5_cytotoxicity_120hr: Cytotoxicity Assessment at 120 hours in the Leibniz Research Institute for Environmental Medicine (IUF) Neural Progenitor Cell Migration and Differentiation Assay (NPC2-5) (AID 2284307; active = hit-call score of the fitted dose curve at least 0.9, where 1 is the maximum)
Method in brief: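 Membrane-integrity loss measured as LDH activity in medium supernatant via resazurin-to-resorufin fluorescence after 120 h exposure. hNPC spheres from GW 16-19 fetal cortex differentiated on poly-D-lysine/laminin, 37C, medium half-refreshed day 3; seven concentrations, DMSO max 0.1%.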

[19] = IUF_NPC2-5_cell_number_120hr: Cell Number Assessment at 120 hours in the Leibniz Research Institute for Environmental Medicine (IUF) Neural Progenitor Cell Migration and Differentiation Assay (NPC2-5) (AID 2284308);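 also: count of Hoechst-stained nuclei in migration zone around plated human neural progenitor spheres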
Method in brief: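 Counting of all Hoechst-stained nuclei in the migration area at 120 h, versus DMSO control. Primary hNPC spheres differentiated on poly-D-lysine/laminin in N2 medium at 37C, dosed from day 0 (7 concentrations, DMSO ≤0.1%), half-refed day 3.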

[20] = IUF_NPC2-5_viability_120hr: Viability Assessment at 120 hours in the Leibniz Research Institute for Environmental Medicine (IUF) Neural Progenitor Cell Migration and Differentiation Assay (NPC2-5) (AID 2284312)
Method in brief: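 Human fetal neural progenitor spheres (0.3 mm) plated on poly-D-lysine/laminin in N2 differentiation medium, exposed 120 h with half-medium refresh at day 3. Viability by alamar blue resazurin fluorescence; 7 concentrations, DMSO max 0.1%.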

[21] = IUF_NPC1_cytotoxicity_72hr: Cytotoxicity Assessment at 72 hours in the Leibniz Research Institute for Environmental Medicine (IUF) Neural Progenitor Cell Proliferation Assay (NPC1) (AID 2284332; active = hit-call score of the fitted dose curve at least 0.9, where 1 is the maximum;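 also: rising LDH signal means more cytotoxicity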)
Method in brief: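 Readout is fluorescence from LDH-dependent resazurin conversion, sampled from culture medium after compound contact lasting 72 h. Each well holds one 0.25-0.35 mm human progenitor sphere kept at 37C, 5% CO2 with EGF and FGF.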

[22] = CCTE_Mundy_HCI_iCellGluta_NOG_NeuronCount: CCTE's Neurite Outgrowth Assay in iCellGluta cells for Neuron Count, Mundy Lab (AID 2284340; active = hit-call score of the fitted dose curve at least 0.9, where 1 is the maximum;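 also: cells fixed about 48 h after compound addition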)
Method in brief: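 Neuron count read by automated high-content imaging of Hoechst 33342 and betaIII-tubulin/Alexa Fluor-488 labelling in human iPSC glutamatergic neurons. Activity fitted relative to DMSO.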

[23] = CCTE_Mundy_HCI_iCellGluta_NOG_NeuriteCount: CCTE's Neurite Outgrowth Assay in iCellGluta cells for Neurite Count, Mundy Lab (AID 2284342; active = hit-call score of the fitted dose curve at least 0.9, where 1 is the maximum;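 also: chemical exposure about 48 hours starting 2 hours after plating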)

Measured: AC50

CCOP(=O)(OCC)OC(Cl)C(Cl)(Cl)Cl (stereo not drawn)
active: [12] 9.85 µM | [19] 36 µM
inactive: all other assays above
